Assay type in all cases: functional
Assay [1] has as its target Solute carrier family 2, facilitated glucose transporter member 1 (Homo sapiens) (UniProt P11166). Put plainly: ST_JUDE_LEISH: Cytotoxicity at 2uM final concentration against transgenic Leishmania Mexicana promastigotes LmGLUT1 that are glucose transport deficient and complemented with the human glucose transporter GLUT1. Activity is measured by DNA content using SYBR green in vitro.

Assay [2] deals with Hexose transporter 1 (Plasmodium falciparum) (UniProt O97467). Briefly: ST_JUDE_LEISH: Cytotoxicity at 2uM final concentration against transgenic Leishmania Mexicana promastigotes LmPfHT that are glucose transport deficient and complemented with the Plasmodium falciparum hexose transporter. Activity is measured by DNA content using SYBR green in vitro.
Assay [3] deals with Glucose transporter (Leishmania mexicana) (UniProt O61059). Put plainly: ST_JUDE_LEISH: Cytotoxicity at 2uM final concentration against transgenic Leishmania Mexicana promastigotes LmGT2 that are glucose transport deficient and complemented with the L. Mexicana glucose transporter 2. Activity is measured by DNA content using SYBR green in vitro.

Structures are written as SMILES.

Sequence of Solute carrier family 2, facilitated glucose transporter member 1 (Homo sapiens) (P11166 whole entry): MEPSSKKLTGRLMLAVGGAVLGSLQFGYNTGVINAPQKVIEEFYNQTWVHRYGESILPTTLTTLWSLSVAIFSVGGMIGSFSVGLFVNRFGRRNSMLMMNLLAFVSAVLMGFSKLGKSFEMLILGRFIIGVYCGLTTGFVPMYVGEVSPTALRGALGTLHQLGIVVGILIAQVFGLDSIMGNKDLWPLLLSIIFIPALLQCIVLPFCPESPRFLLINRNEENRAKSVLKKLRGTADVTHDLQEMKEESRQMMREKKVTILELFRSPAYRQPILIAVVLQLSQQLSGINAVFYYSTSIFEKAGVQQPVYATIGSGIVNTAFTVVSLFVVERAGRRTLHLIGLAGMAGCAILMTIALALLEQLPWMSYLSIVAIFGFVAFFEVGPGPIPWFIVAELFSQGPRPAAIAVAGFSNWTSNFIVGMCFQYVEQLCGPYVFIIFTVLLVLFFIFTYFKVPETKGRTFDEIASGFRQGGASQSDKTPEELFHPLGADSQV

What is called inhibition is the relative decrease from the control value, in per cent. Turning to `OCC1CCN(Cc2ccc(-c3ccc(-c4nc5ccccc5[nH]4)cc3)cc2)CC1`, the inhibition is 6.11% in assay [1], 5.06% in assay [2] and 5.45% in assay [3].

With `Cc1ccc(C2CCN(CCCCNC(=O)c3ccc(NC(=O)c4ccc(Cl)cc4)cc3)CC2)c(OCC2CC2)c1`, the inhibition in assay [1] amounted to 7.51%; in assay [2], 6.25%; in assay [3], 5.52%.

Regarding `Fc1ccc(Nc2ccnc3cc(-c4ccc(CNCCN5CCOCC5)o4)ccc23)c(Cl)c1`, the inhibition in assay [1] is 2.04%; in assay [2], 2.02%; in assay [3], 2.34%.

In the case of `CCOC(=O)c1nc(-c2ccccc2)[nH]c1-n1nc(C)cc1C`, the inhibition in assay [1] worked out at 1.44%; in assay [2], 0.92%; in assay [3], 0.66%.

Turning to `CCN(CC)CCN(Cc1ccc(-c2ccc(C(F)(F)F)cc2)cc1)C(=O)Cn1c(CCc2c(F)cccc2F)nc(=O)c2ccccc21`, the inhibition amounted to 4.96% in assay [1], 4.88% in assay [2] and 5.59% in assay [3].

As for `COc1ccc(CNC2CCN(C)CC2)cc1-c1ccc(S(=O)(=O)NCc2ccccc2)c(F)c1`, the results for the inhibition in assay [1], in assay [2] and in assay [3] were -0.66%, -0.53% and -1.2%, respectively.

Values taken from ChEMBL document CHEMBL3433997, “St. Jude Leishmania screening dataset” (2016).
